Bioassay records: PubChem BioAssay, several laboratories
Hits are enriched below; roughly 0.84% of the tested compounds scored in any of these assays.
TbHK1 inh: blocks Trypanosoma brucei hexokinase 1 activity | recombinant TbHK1, G6PDH-coupled NADH A340 | inhibition, % at 10 µM | actives 0.11% (n = 220,000) | AID 1430;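 active means inhibition of 50% or more in the single-dose primary screen; inactive means inhibition below 50%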
Redox H2O2 prof: compounds producing H2O2 with reducing agent – biochemical, NIH compound library profiling, artefact control for MLSCN library redox annotation, primary screen | DTT-dependent redox cycling H2O2, phenol red/HRP absorbance; 100% = 100 µM peroxide control, 0% = buffer | activation, % at 10 µM | actives 0.03% (n = 200,000);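 active means activation of at least 50% relative to the plate's high and low controls in the primary single-dose screen; inactive means activation below 50%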;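 further: compound incubated with DTT at 0.8 mM final as the reducing agent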
G6PDH counter-1: inhibits Leuconostoc G6PDH, flagging false hits in G6PDH-based assays; Purified L. mesenteroides G6PDH, diaphorase/resazurin coupled fluorescence, 45 min; inhibition, % at 5 µM; actives 0.12% (n = 200,000); in the data active means inhibition above about 50%
S1P3 antag: S1P3 (human) receptor antagonism | Q99500 | CHO S1P3 NFAT-BLA reporter, FRET fluorescence, antagonist mode | inhibition, % at 4.98 µM | actives 0.27% (n = 170,000) | AID 485;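 active means inhibition above the plate cutoff, the mean inhibition of test wells on that plate plus 3 SD, cut at about 28% in these data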;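 further: cells challenged with S1P at its EC80 of 0.8 µM; blue over green emission ratio from cleaved BLA substrate after 4 h stimulation; 0% = S1P-stimulated wells and 100% = unstimulated DMSO-only wells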
Target sequence (Q99500 whole entry, looked up): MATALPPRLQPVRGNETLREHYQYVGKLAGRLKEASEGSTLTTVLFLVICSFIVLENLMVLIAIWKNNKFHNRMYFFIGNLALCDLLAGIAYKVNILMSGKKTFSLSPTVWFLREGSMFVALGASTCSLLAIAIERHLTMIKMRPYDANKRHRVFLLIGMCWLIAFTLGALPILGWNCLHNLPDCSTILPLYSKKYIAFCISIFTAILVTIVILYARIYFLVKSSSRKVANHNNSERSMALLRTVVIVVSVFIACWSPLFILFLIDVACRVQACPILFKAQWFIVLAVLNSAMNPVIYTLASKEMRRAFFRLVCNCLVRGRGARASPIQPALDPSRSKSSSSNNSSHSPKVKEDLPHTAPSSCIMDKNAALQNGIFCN
p97 inhibitor: blocks human p97 ATPase activity; P55072; recombinant p97 ATPase, Kinase-Glo ATP luminescence, 3 h; inhibition, % at 8 µM; actives 0.42% (n = 220,000); AID 1481; in the data active means inhibition above about 15%;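 further: 0% = DMSO vehicle and 100% = wells lacking enzyme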
G6PDH counter-2: counter-screen for TbHK1 inhibitors: Leuconostoc G6PDH inhibition | inhibition, % at 10 µM | AID 2516 | actives 7% (n = 210) | shares compounds with TbHK1 inh | purified G6PDH, NADH absorbance, 1 h;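 active means at least 50% inhibition in the glucose-6-phosphate dehydrogenase coupled counterscreen; inconclusive means no clear call, values can overlap the other calls; inactive means inhibition below 50%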
TbHK1 rescreen: confirmation of Trypanosoma brucei hexokinase 1 inhibitors; shares compounds with TbHK1 inh; recombinant TbHK1, G6PDH-coupled NADH A340 absorbance; inhibition, % at 10 µM; actives 10% (n = 210); AID 2560;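 active means inhibition of at least 50% in both of the two screening runs; inconclusive means at least 50% in one run, below 50% in the other; inactive means inhibition below 50% in both runs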;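 further: 0% and 100% set by the maximum and minimum signal control wells on each plate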
An asterisk follows results filed as active.

What do the screens show for `CCCCc1oc2ccccc2c1C(=O)c1cc(I)c(OCCN(CC)CC)c(I)c1`?
TbHK1 inh: 63*; Redox H2O2 prof: 3; G6PDH counter-1: 7; S1P3 antag: 1; p97 inhibitor: 1; G6PDH counter-2: 8; TbHK1 rescreen: 6

How did CC1(C(=O)O)C=CC2(CCCCC2)N1C(=O)c1ccccc1 (configuration not stated) do in these assays?
TbHK1 inh: 2; Redox H2O2 prof: 0; G6PDH counter-1: 10; S1P3 antag: -8; p97 inhibitor: 4

Results for O=C1CC(C(=O)NCc2ccccc2)C2(CCCC2)O1 (configuration not stated) ?
TbHK1 inh: 55*; Redox H2O2 prof: 0; G6PDH counter-1: 5; S1P3 antag: -2; p97 inhibitor: -2; G6PDH counter-2: 1; TbHK1 rescreen: 2

Results for C1CCN=C(Nc2nn[nH]n2)CC1 ?
TbHK1 inh: 55*; Redox H2O2 prof: 5; G6PDH counter-1: 8; S1P3 antag: -2; p97 inhibitor: 5; G6PDH counter-2: -5; TbHK1 rescreen: -10

How did S=C(Nc1ccc(Cl)c(Cl)c1)NC1CCCCC1 do in these assays?
TbHK1 inh: -7; Redox H2O2 prof: -4; G6PDH counter-1: -9; p97 inhibitor: 2

How did c1cc(-c2nnc(-c3ccncc3)o2)ccn1 do in these assays?
TbHK1 inh: 74*; Redox H2O2 prof: 20; G6PDH counter-1: 11; S1P3 antag: 7; p97 inhibitor: -4; G6PDH counter-2: -7; TbHK1 rescreen: -7

How did O=S(=O)(Cc1ccccc1Cl)CC(O)COc1ccccc1Cl (configuration not stated) do in these assays?
TbHK1 inh: 53*; Redox H2O2 prof: -5; G6PDH counter-1: 6; p97 inhibitor: -4; G6PDH counter-2: 13; TbHK1 rescreen: 12

Results for O=C(CCC(=O)Nc1ccc(Oc2ccccc2)cc1)NCCO ?
TbHK1 inh: 50*; Redox H2O2 prof: 11; G6PDH counter-1: 2; S1P3 antag: 22; p97 inhibitor: 0; G6PDH counter-2: -10; TbHK1 rescreen: 2

Results for Cc1ccc2c(c1)N(CC(=O)NC1CCCc3ccccc31)C(=O)CO2 (configuration not stated) ?
TbHK1 inh: 66*; Redox H2O2 prof: 1; G6PDH counter-1: -3; S1P3 antag: 26; p97 inhibitor: 0; G6PDH counter-2: 1; TbHK1 rescreen: -1

How did Cc1ccc(Cn2c(-n3nc(C)cc3C)nc3c2c(=O)[nH]c(=O)n3C)cc1 do in these assays?
TbHK1 inh: 56*; Redox H2O2 prof: 1; G6PDH counter-1: 0; S1P3 antag: -19; p97 inhibitor: -1; G6PDH counter-2: -11; TbHK1 rescreen: 0

Results for CCCCCCCCCCCCCCCC[n+]1ccc(/C=N/O)cc1 ?
TbHK1 inh: 47; Redox H2O2 prof: 0; G6PDH counter-1: -11; S1P3 antag: 6; p97 inhibitor: 5

How did CN(Cc1ccccc1)C(=O)CSc1nc2ccccc2c(=O)n1Cc1ccco1 do in these assays?
TbHK1 inh: -2; Redox H2O2 prof: -1; G6PDH counter-1: -2; S1P3 antag: 6; p97 inhibitor: 7

How did COc1cccc(C(=O)N2CCSC2=S)c1 do in these assays?
TbHK1 inh: 57*; Redox H2O2 prof: 2; G6PDH counter-1: 0; S1P3 antag: 1; p97 inhibitor: 6; G6PDH counter-2: -18; TbHK1 rescreen: -6

What do the screens show for `COc1ccc(CCCC(=O)N/N=C/c2cccc(OC)c2O)cc1C`?
TbHK1 inh: 63*; Redox H2O2 prof: 0; G6PDH counter-1: 6; S1P3 antag: -11; p97 inhibitor: 1; G6PDH counter-2: -9; TbHK1 rescreen: 6

What do the screens show for `O=C(c1cc(C(=O)NCCc2ccccc2)c(=O)n(CCc2ccccc2)c1)c1cc(Cl)ccc1O`?
TbHK1 inh: 26; Redox H2O2 prof: -1; G6PDH counter-1: 15; S1P3 antag: -4; p97 inhibitor: 0
